# Laboratory results from PubChem BioAssay AID743446 (Broad Institute, 2014).
# Potency and affinity values are given separately. Activity calls are given as the source filed them. How the calls were made is not given here.
# Experiment: HEK293 cell cytotoxicity, dose response, cytotoxicity control, plate reader, cherry-picked samples (AID 743446)
# Details: active compounds read low; at 26 µM unless noted
row,Structure (SMILES),max activity
1,CC(=O)N1CCc2cc(S(=O)(=O)C(C)CC(=O)NCc3ccco3)ccc21 (stereo not drawn),-15.3% [at 6 µM] (inactive)
2,C[C@@H]1CN([C@H](C)CO)C(=O)c2c(c3ccccc3n2C)-c2ccccc2CO[C@H]1CN(C)S(=O)(=O)c1cn(C)cn1,11.7% [at 12 µM] (inactive)
3,COCC(=O)N[C@@H]1CC[C@@H](CC(=O)NCc2ccccc2OC)O[C@@H]1CO,-9.61% [at 0.05 µM] (inactive)
4,COc1ccc(-n2ncc3c(N(C)C4CCCCC4)ncnc32)cc1,31.2% [at 0.05 µM] (inactive)
5,Cn1cccc1C(=O)OCC(=O)Nc1ccc2c(c1)OCCO2,-17.1% (inactive)
6,CN(C)c1ccc(NC(=O)c2cnsn2)cc1,-9.61% [at 12 µM] (inactive)
7,O=C(CC1CS(=O)(=O)CC1CC(=O)Nc1ccc2c(c1)OCCO2)Nc1ccc2c(c1)OCCO2 (stereo not drawn),38.3% [at 0.8 µM] (inactive)
8,Cc1ccnc(N2C(=O)c3ccccc3C2Nc2ccc3c(c2)OCCO3)c1 (stereo not drawn),25.2% [at 0.05 µM] (inactive)
9,COc1ccc2oc(C(=O)NCCc3ccccc3)c(C)c2c1,-55.4% (inactive)
10,C[C@H](CO)N1C[C@H](C)[C@H](CN(C)S(=O)(=O)c2ccc(C(F)(F)F)cc2)OCc2ccccc2-c2c(n(C)c3ccccc23)C1=O,-10.7% [at 1.6 µM] (inactive)
11,C[C@@H]1CN([C@H](C)CO)C(=O)c2c(c3ccccc3n2C)-c2ccccc2CO[C@@H]1CN(C)S(=O)(=O)c1ccc(C(F)(F)F)cc1,-8.56% (inactive)
12,O=S1(=O)CCOC[C@H](CC2CCCCC2)N1Cc1ccccc1F,-17.9% [at 0.1 µM] (inactive)
13,C[C@H](CO)N1C[C@H](C)[C@H](CN(C)C(=O)Nc2ccccc2)OCCCC[C@H](C)Oc2ccc(NC(=O)NC3CCCCC3)cc2C1=O,6.41% (inactive)
14,O=C(O)c1cccc(N/N=C/c2cccs2)c1,58.2% [at 6 µM] (inactive)
15,Cc1cc(-c2nc3cc(F)ccc3s2)ccc1N,28.1% [at 1.6 µM] (inactive)
16,CO[C@@H]1CN(C)C(=O)c2ccc(NC(=O)C3CC3)cc2OC[C@@H](C)NC[C@@H]1C,12% [at 3 µM] (inactive)
17,O=C(c1ccc(F)cc1)N1CC(=O)N2[C@@H](CO)[C@@H](c3ccc(C#CC4CCCC4)cc3)[C@@H]2C1,32.7% [at 6 µM] (inactive)

row,Structure (SMILES),max activity
1,CSc1nnc(NC(=O)c2ccc3c(c2)OCO3)s1,-9.38% [at 12 µM] (inactive)
2,Cc1ccc(C(=O)NCCc2cccs2)cc1,37.3% [at 3 µM] (inactive)
3,C[C@H]1CN([C@@H](C)CO)C(=O)c2cccc(NC(=O)NC3CCCCC3)c2O[C@@H]1CN(C)Cc1ccc(C(F)(F)F)cc1,27.3% [at 12 µM] (inactive)
4,O=C(CSc1nc2ccccc2[nH]1)Nc1nc(-c2cccc(Br)c2)cs1,46.2% [at 1.6 µM] (inactive)
5,COc1ccc(-n2nnnc2-c2nc3ccccc3s2)cc1,34.3% [at 0.8 µM] (inactive)
6,Cc1ccc(-c2nc(-c3ccncc3)no2)c(Cl)c1,10% [at 1.6 µM] (inactive)
7,COCCCNc1ccn2nc(-c3ccccc3)cc2n1,42.6% [at 12 µM] (inactive)
8,C=CCn1c(SCC(=O)Nc2ncc(Cc3ccc(C)c(Cl)c3)s2)nnc1-c1ccncc1,-6.05% [at 3 µM] (inactive)
9,CN1c2ccc(-c3ccc(F)cc3)cc2[C@H]2[C@H](CCN2C(=O)Nc2ccc(F)cc2)[C@H]1CO,39.2% [at 1.6 µM] (inactive)
10,C[C@H](CO)N1C[C@H](C)[C@H](CN(C)C(=O)Nc2ccc(F)cc2)OCCCC[C@H](C)Oc2ccc(NC(=O)NC3CCCCC3)cc2C1=O,38.8% [at 12 µM] (inactive)
11,CCCn1c(C)cc(C(=O)CN2C(=O)c3ccccc3S2(=O)=O)c1C,-16% [at 3 µM] (inactive)
12,Cc1ccc2nc(-c3ccc(N)cc3)sc2c1,21.7% [at 3 µM] (inactive)
13,C=CCNc1nc(-c2cc3ccccc3o2)cs1,-11.4% [at 0.8 µM] (inactive)
14,CN(C)S(=O)(=O)c1cccc(NC(=O)COc2ccccc2C(=O)Nc2ccccc2)c1,-34.1% (inactive)
15,CN(C)c1ccc(C2NC(=O)c3ccccc3N2)cc1 (stereo not drawn),20.5% [at 0.1 µM] (inactive)
16,C[C@H](CO)N1C[C@H](C)[C@H](CN(C)C(=O)CN2CCOCC2)Oc2ncc(C#CCN(C)C)cc2C1=O,18.5% [at 0.42 µM] (inactive)
